The whole screen tested about 59,000 compounds, of which about 6,500 (11%) were called active. Inconclusive results (about 15%) are left out. Cut-off read from the data, not from the text of the source: active = max dye-equivalent concentration above about 10 nM; inconclusive = mostly about 1.1 nM to 9.6 nM; inactive = weaker than that. For the sample, actives were picked, then their nearest neighbours and some compounds at random. Peptide text beside a SMILES is read from it.
Test: qHTS Assay for Spectroscopic Profiling in A350 Spectral Region
Conditions: Compound autofluorescence, 340/450 nm, Alexa 350 dye-equivalents; hits give high values
For `O=C(c1cccc2ccccc12)N1CCN(c2ccccc2F)CC1`, the max dye-equivalent concentration was “inactive”. With `CC(C)OCCCNC(=O)CNC(=O)c1cccs1` the max dye-equivalent concentration was “inactive”. With `Cc1noc(C)c1COC(=O)Cn1c(C)nc2ccccc21` the max dye-equivalent concentration was “inactive”. In the case of `CCOCC(=O)Nc1sc2c(c1C(=O)OCC)CCCC2`, the max dye-equivalent concentration is reported as “inactive”. In the case of `CC(=O)N(CN1C(=O)C2CC=CCC2C1=O)c1cccc(Cl)c1` (centres undefined), the max dye-equivalent concentration is reported as “inactive”. In the case of `CCCCC(=O)N1CC2(C)CN(C(=O)CCCC)CC(C)(C1)C2=O`, the max dye-equivalent concentration is reported as “inactive”. With `Cc1c(NC(=O)c2coc(=O)c(Br)c2)c(=O)n(-c2ccccc2)n1C` the max dye-equivalent concentration was 220 nM (active). In the case of `CCOc1cc(C2C(C(=O)OC)=CN(C3CCCC3)C=C2C(=O)OC)cc(Br)c1O`, the max dye-equivalent concentration is reported as 230 nM (active). In the case of `O=C(Nc1ccncc1)c1c(F)cccc1F`, the max dye-equivalent concentration is reported as “inactive”. In the case of `CC1CCCCN1S(=O)(=O)c1ccc(C(=O)Nc2nnc(-c3cccs3)o2)cc1` (centres undefined), the max dye-equivalent concentration is reported as “inactive”. For `O=C(COC(=O)CCC(=O)c1cccs1)NCc1ccco1`, the max dye-equivalent concentration was “inactive”. In the case of `CCc1ccc(-c2nnn(Cc3nc4ccccc4s3)n2)cc1`, the max dye-equivalent concentration is reported as “inactive”. For `Cc1[nH]c2ccccc2c1C(=O)CSCC(=O)O`, the max dye-equivalent concentration was “inactive”. With `COc1cccc(Cn2c(=O)c(-c3cc(F)cc(F)c3)nc3cnc(OC)nc32)c1` the max dye-equivalent concentration was “inactive”. With `COc1ccc(-c2n[nH]c(C)c2-c2ccc(OC)c(OC)c2)c(O)c1` the max dye-equivalent concentration was “inactive”. In the case of `Cc1nc2cnc(N3CCNCC3)nc2n(Cc2ccc(F)cc2)c1=O`, the max dye-equivalent concentration is reported as 110 nM (active). For `CCOC(=O)c1c(N)c(C#N)nn1-c1ccccc1C(=O)OC`, the max dye-equivalent concentration was “inactive”. With `COc1cc(NS(=O)(=O)c2ccc(NC(C)=O)cc2)cc(OC)c1` the max dye-equivalent concentration was “inactive”. With `O=C1c2cccc3cccc(c23)N1CN1CCN(c2ccccn2)CC1` the max dye-equivalent concentration was 16 nM (active). For `Cc1ccc(-c2c3c(=O)n(C)c(=O)n(C)c3cn2-n2cnnc2)cc1`, the max dye-equivalent concentration was “inactive”. In the case of `N#Cc1cccc(NC(=O)CCC2CCCC2)c1`, the max dye-equivalent concentration is reported as “inactive”. For `CN1CCN(S(=O)(=O)c2ccc3[nH]cc(C(=O)O)c(=O)c3c2)CC1`, the max dye-equivalent concentration was 12 nM (active). For `CC(C)CCNC(=O)CN(C(=O)Cn1nnc(-c2ccc(F)cc2)n1)C1CCCC1`, the max dye-equivalent concentration was “inactive”. In the case of `Cn1nnc2cc(C(=O)NCCC3=CCCCC3)ccc21`, the max dye-equivalent concentration is reported as “inactive”. With `CC1CCc2sc3nc(N4CCN(CCO)CC4)n4ncnc4c3c2C1` (centres undefined) the max dye-equivalent concentration was “inactive”. In the case of `Cc1ccc2cccc(O)c2[n+]1[O-]`, the max dye-equivalent concentration is reported as 16 nM (active). In the case of `COc1ccc(Cn2c(=O)sc3ccccc32)cc1OC`, the max dye-equivalent concentration is reported as “inactive”. For `C#CCN1C(=O)C(O)(CC(=O)c2cc(OC)ccc2OC)c2ccccc21` (centres undefined), the max dye-equivalent concentration was 14 nM (active). In the case of `Fc1ccc(Cn2nnnc2C(c2cccs2)N2CCCCCC2)cc1` (centres undefined), the max dye-equivalent concentration is reported as “inactive”. For `CCOc1nc(OCC)nc(-n2cc(-c3ccccc3)nn2)n1`, the max dye-equivalent concentration was “inactive”. For `Cc1cc(C(=O)CC#N)c(C)n1CC(F)(F)F`, the max dye-equivalent concentration was “inactive”. For `CS(=O)(=O)N1CCC2(CC1)CN(c1ccncc1)C2`, the max dye-equivalent concentration was “inactive”. For `O=C(Cn1c(=S)nc2ccccn21)N1CCc2ccccc2C1`, the max dye-equivalent concentration was “inactive”. In the case of `CCCCC(=O)Nc1ccc(C(=O)NCCCn2ccnc2)cc1`, the max dye-equivalent concentration is reported as “inactive”. For `CCOc1cc(CO)ccc1OCC(=O)N1CCCCC1`, the max dye-equivalent concentration was “inactive”. In the case of `CCOC(=O)c1ccc(COC(=O)c2cc(=O)[nH]c3ccccc23)o1`, the max dye-equivalent concentration is reported as 40 nM (active). With `COc1cccc(Cn2c(=O)c(CCc3ccccc3)nc3cnc(N(C)C)nc32)c1` the max dye-equivalent concentration was 31 nM (active). In the case of `Cc1ccccc1NC(=O)CNc1ccccc1N1CCCCC1`, the max dye-equivalent concentration is reported as “inactive”. In the case of `Cc1cc(C)nc(NC(=O)C(C)N2C(=O)c3ccccc3C2=O)n1` (centres undefined), the max dye-equivalent concentration is reported as “inactive”. For `COc1ccc(-c2nc3cnc(OC)nc3n(Cc3ccc(F)cc3)c2=O)cc1`, the max dye-equivalent concentration was 12 nM (active). With `Cc1nnc(C)n1/N=C/c1ccc(C(C)C)cc1` the max dye-equivalent concentration was “inactive”. For `CCSC1=C(C#N)C(=O)n2c1cc1c2CCCC1`, the max dye-equivalent concentration was “inactive”. With `Cc1ccccc1NC(=O)c1ccccc1` the max dye-equivalent concentration was “inactive”. In the case of `CCOC(=O)CCC(=O)OCC(=O)NC(C)C1CC2CCC1C2` (centres undefined), the max dye-equivalent concentration is reported as “inactive”. For `Cc1ccc(-c2noc(-c3ccccc3C(=O)NCC3CCCO3)n2)cc1` (centres undefined), the max dye-equivalent concentration was “inactive”. For `CC(Sc1nncn1C)C(=O)Nc1ccccc1-c1ccccc1` (centres undefined), the max dye-equivalent concentration was “inactive”. In the case of `CN1CCC2(CC1)NC(=O)NC2=O`, the max dye-equivalent concentration is reported as “inactive”. In the case of `O=C(Nc1ccc(-c2nnc(-c3ccccc3)o2)cc1)c1ccc(Br)o1`, the max dye-equivalent concentration is reported as 68 nM (active). With `COc1ccc(C(=O)CSc2nccc(=O)[nH]2)cc1` the max dye-equivalent concentration was “inactive”. For `COc1ccccc1CNC(=O)C1CCN(S(C)(=O)=O)CC1`, the max dye-equivalent concentration was “inactive”. With `COCc1nc2ccccc2n1Cc1ccccc1Br` the max dye-equivalent concentration was “inactive”. With `CCCC(=O)Nc1cccc(-c2cn3ccsc3n2)c1` the max dye-equivalent concentration was “inactive”. In the case of `COCCCNC(=O)c1ccc2c(c1)ncn2-c1ccccc1OC`, the max dye-equivalent concentration is reported as “inactive”. In the case of `COc1ccc(CCn2c(=N)c(C(=O)NCc3ccco3)cc3c(=O)n4cccc(C)c4nc32)cc1`, the max dye-equivalent concentration is reported as 15 nM (active). For `CCCN1CC=C2C(C#N)=C(N)C(C#N)(C#N)C(c3cc(OC)ccc3OC)C2C1` (centres undefined), the max dye-equivalent concentration was 110 nM (active). In the case of `CCOC(=O)c1sc(/N=C/Nc2nc(C)c(C(=O)OCC)s2)nc1C`, the max dye-equivalent concentration is reported as 10 nM (active). In the case of `CCCn1c(O)c(CN2CCCC(C)C2)c(C)c(C#N)c1=O` (centres undefined), the max dye-equivalent concentration is reported as 19 nM (active). For `O=C(O)c1ccc(C(=O)O)c2c(C(=O)O)ccc(C(=O)O)c12`, the max dye-equivalent concentration was “inactive”. For `Cc1ccc(Cc2nc(-c3cccc(C)c3)no2)cc1`, the max dye-equivalent concentration was “inactive”. For `COc1cccc(Cn2c(=O)c(C)nc3cnc(Oc4ccccc4)nc32)c1`, the max dye-equivalent concentration was “inactive”. For `O=P(c1ccc2c(c1)OCCO2)(N1CCOCC1)N1CCOCC1`, the max dye-equivalent concentration was “inactive”. With `CCOC(=O)c1sc(NC(=O)CSc2nnc(-c3ccco3)o2)c(C(=O)OCC)c1C` the max dye-equivalent concentration was “inactive”. With `COc1ccccc1-c1nc(NCc2cccs2)c2ccccc2n1` the max dye-equivalent concentration was “inactive”. In the case of `CC(=O)NC(C(=O)NCC(N)=O)C(C)C` (centres undefined) (HELM PEPTIDE1{[ac].[CC(C)C(N[*:1])C(=O)[*:2]].G.[am]}$$$$V2.0), the max dye-equivalent concentration is reported as “inactive”.

— PubChem BioAssay AID590 (National Center for Advancing Translational Sciences (NCATS), 2007)
